Data as given in PubChem BioAssay AID720513 (Broad Institute, 2013).
Screen size: about 2,100 compounds; about 480 (23%) were called active. Another 5% or so got no clear call; they are omitted.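 How the source made its calls: active means fitted curve reaches 40% activation at or below the top valid concentration, in every replicate test; inconclusive means replicate tests disagree on the call; inactive means the rest, including activity in the opposite direction.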 Not all results are given here. Measured potencies and affinities stand elsewhere.

Assay: PGC1a acetylation increase, cellular AlphaLISA – cell-based, cherry-picked samples, set 6, dose response (AID 720513);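 further: cells made to overexpress flag tagged PGC1a plus GCN5 acetyltransferase by viral infection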
Conditions: U2OS PGC1a acetylation AlphaLISA, overnight, 0 = neutral, -100 = inhibitor control; series mostly up to 19.5 µM

Structure (SMILES) | outcome
CO[C@H]1CN(C)C(=O)c2cc(NC(=O)Nc3ccc(Cl)cc3)ccc2OC[C@H](C)NC[C@@H]1C | inactive
CO[C@H]1CN(C)C(=O)c2ccc(NC(=O)c3ccc(-c4ccccc4)cc3)cc2OC[C@H](C)NC[C@@H]1C | inactive
CCc1oc2c(C)c(O)ccc2c(=O)c1-c1ccc2ccccc2n1 | inactive
CC1CCCN(Cc2c(O)ccc3c4c(c(=O)oc23)CCCC4)C1 (stereo not given) | inactive
N#Cc1ccc(Cn2c(=O)c(C#N)c3n(c2=O)CCC3)cc1 | inactive
CC(C)Cn1cnc2c(N)nc3ccccc3c21 | inactive
Cc1ccc(C)c(NC(=O)c2nnn(Cc3ccccc3)c2N)c1 | inactive
Cc1cc(C)n(-c2ccc(Cl)c(C(=O)OCC(N)=O)n2)n1 | inactive
Cc1ccccc1NC(=O)Nc1ccccc1Br | inactive
CC(C)(C)c1ccc(CCC2OCC(C[N+]3(C)CCOCC3)O2)cc1 (stereo not given) | inactive
Clc1ccccc1CN1CCSCC1 | inactive
COc1ccc(-c2cc(N)n(S(=O)(=O)c3c(F)c(F)c(F)c(F)c3F)n2)cc1OC | inactive
O=C(CCSc1nnc(-c2ccc(O)cc2)o1)N1CCOCC1 | inactive
O=S(=O)(c1ccccc1)c1ncc(C(F)(F)F)cc1Cl | inactive
NNS(=O)(=O)c1ccc(Cc2ncc(C(F)(F)F)cc2Cl)s1 | inactive
CC(=O)N(c1cccc(C)c1)S(=O)(=O)c1ccc(Cl)cc1 | inactive
CC(C)NC(=O)N(C)C[C@H]1OCc2cnnn2CCCC(=O)N([C@@H](C)CO)C[C@H]1C | inactive
Oc1ccc(/C=N/Nc2nc(-c3ccc(Cl)cc3)cc(C(F)(F)F)n2)cc1 | inactive
O=C(CCC1CCCCC1)NCc1cccs1 | inactive
CCOc1ccc(NS(=O)(=O)c2ccc3c(c2)oc(=O)n3C)cc1 | inactive
O=C(Cc1ccc(-n2cccc2)cc1)NCc1cccs1 | inactive
O=C(OCc1ccccc1)N1CCC2CC1c1cc(-c3ccc(F)cc3)ccc12 (stereo not given) | inactive
Cn1cccc1C(=O)OCC(=O)Nc1ccc2c(c1)CCC2 | inactive
CCOc1ccc(N(C(=O)Nc2ccccc2)C2=NCCC2)cc1 | inactive
COc1ccc(Cl)cc1NC(=O)CN1CCC(n2nnc3cc(C)ccc32)CC1 | inactive
COc1cccc(OC)c1NC(=O)C1CCCN1C(=O)NCc1ccccc1 (stereo not given) | inactive
O=C(NCC[C@@H]1CC[C@H](NS(=O)(=O)c2ccccc2)[C@@H](CO)O1)c1ccccc1F | inactive
CCOC(=O)C1CCCN(C(=O)CSc2ccc(Br)cc2)C1 (stereo not given) | inactive
CCCNC(=O)Nc1ccc2c(c1)C(=O)N(C)C[C@H](OC)[C@H](C)CN(CC1CCCC1)[C@@H](C)CO2 | inactive
O=C(Cc1ccccn1)N[C@H]1CC[C@H](CCn2cc(-c3ccccc3)nn2)O[C@@H]1CO | inactive
